A340 absorber – compound light absorbance at 340 nm, profiling panel, artefact control, biochemical, MLSMR library, data from PS, PMK, MK assays; compound absorbance at 340 nm, fold over control; fold change at 10 µM; 65,000 tested, under 10 active;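 active = at 10 µM dose, initial 340 nm absorbance at least 2 fold that of control wells; inactive = change under 2 fold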;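 note: initial absorbance extrapolated from kinetic A340 decline of NADH oxidation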
MKP-1 inh – MKP-1 phosphatase inhibitors, primary screen, biochemical, in vitro. recombinant MKP-1, OMFP hydrolysis fluorescence. inhibition, %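 (compounds tested at a single concentration somewhere between 10 and 100 µM)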. hit rate 0.15% among 65,000. AID 374, 2006;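 active = inhibition above about 50%, limit read from the data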;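 note: 0% = DMSO max control wells and 100% = wells with enzyme stopped by NaOH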
Target sequence (P28562 whole entry, looked up): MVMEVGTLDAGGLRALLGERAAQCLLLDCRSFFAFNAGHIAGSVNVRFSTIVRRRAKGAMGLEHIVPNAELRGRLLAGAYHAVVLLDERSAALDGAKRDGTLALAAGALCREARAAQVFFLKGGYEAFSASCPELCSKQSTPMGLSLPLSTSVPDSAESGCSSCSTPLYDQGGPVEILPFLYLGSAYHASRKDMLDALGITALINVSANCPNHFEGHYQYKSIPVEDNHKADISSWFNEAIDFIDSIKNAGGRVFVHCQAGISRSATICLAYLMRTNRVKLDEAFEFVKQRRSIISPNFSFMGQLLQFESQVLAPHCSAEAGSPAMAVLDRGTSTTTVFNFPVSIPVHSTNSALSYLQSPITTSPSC
Cdc25B inh – inhibitors of Cdc25B phosphatase catalytic domain, primary screen, biochemical, OMFP fluorescence | inhibition, %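 (compounds tested at 10 µM final in the well)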 | hit rate 0.1% among 65,000 | M-phase inducer phosphatase 2 (Homo sapiens), P30305 | recombinant Cdc25B, OMFP fluorescence Ex485/Em525; in the data active = inhibition above about 50%
Fluor 339 460 – intrinsic fluorescence of library compounds, ex339/em460 – biochemical, MLSMR library, data from DPM-DC assay, artefact control, profiling panel | hit rate 5.5% among 65,000 | fluorescence fold increase at 10 µM | AID 709, 2007 | compound autofluorescence, ex339/em460 nm, NADH buffer; active compounds read high; 1 = no-compound wells, NADH background;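 active = at 10 µM, mean starting fluorescence two-fold or more over control wells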;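 note: signal is the first read of a kinetic run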
Hsp90 block – tumor Hsp90 inhibitors, primary screen, cell lysate, fluorescence polarization, NCI-N417 lysate | Heat shock protein HSP 90-alpha (Homo sapiens), P07900 | Cy3B-geldanamycin FP displacement | inhibition, % at 30 µM | hit rate 0.35% among 64,000 | AID 429, 2006;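 active = inhibition above 50%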;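 note: 0% = tracer plus lysate wells and 100% = tracer alone without lysate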
NADH coupling – inhibitors of PK/LDH coupling enzymes, profiling panel, artefact control, biochemical, MLSMR library; coupled PK/LDH NADH assays, four targets; IC50, µM (highest dose often 10 µM), for the others: at the top dose inhibition; hit rate 0.02% among 65,000;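 active = single-dose screening hits from any of four coupled enzyme assays that gave an IC50 when retested across doses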;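 note: the DPM-DC format reads NADH fluorescence rather than 340 nm absorbance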
The depositor's hits bear a star. Compounds with a hit are over-represented: about 5.7% of the library has one in this group of screens.

Results for COc1ccccc1CNC(=O)CN(C)CC(=O)Nc1cccc(F)c1 ?
A340 absorber: 1.04; MKP-1 inh: 7.2; Cdc25B inh: 2.8; Fluor 339 460: 1.16; Hsp90 block: -2.7; NADH coupling: 5.0%

How did Cc1ccc(Nc2ncc3c(n2)CC(c2ccco2)CC3=O)c(C)c1 (configuration not stated) do in these assays?
A340 absorber: 1.06; MKP-1 inh: 27.2; Cdc25B inh: 78.3*; Fluor 339 460: 1.26; Hsp90 block: 0.9; NADH coupling: 8.0%

How did Cc1cc(C)n2nc(NCc3ccccc3)nc2n1 do in these assays?
A340 absorber: 1.08; MKP-1 inh: 3.0; Cdc25B inh: 1.9; Fluor 339 460: 3.61*; Hsp90 block: 3.6; NADH coupling: 6.0%

How did CCCCC(=O)Nc1ccc(NC(=O)C2CC2)nc1 do in these assays?
A340 absorber: 1.01; MKP-1 inh: 8.7; Cdc25B inh: -1.2; Fluor 339 460: 1.06; Hsp90 block: 4.4; NADH coupling: 0.0%

Results for COCCN(CCOC)Cc1c(O)ccc2c3c(c(=O)oc12)CCC3 ?
A340 absorber: 1.16; MKP-1 inh: 4.6; Cdc25B inh: -3.6; Fluor 339 460: 2.05*; Hsp90 block: -4.1; NADH coupling: 14.0%

What do the screens show for `CCN(CC)c1ccc2c(C)c(CN3CCOCC3)c(=O)oc2c1`?
A340 absorber: 1.07; MKP-1 inh: 1.6; Cdc25B inh: -21.4; Fluor 339 460: 4.31*; Hsp90 block: -3.0; NADH coupling: 9.0%

How did Cc1oc2c(CN3CCCC3)c(O)ccc2c(=O)c1-c1ccccc1 do in these assays?
A340 absorber: 1.06; MKP-1 inh: 10.8; Cdc25B inh: -20.2; Fluor 339 460: 2.97*; Hsp90 block: 1.9; NADH coupling: 6.0%

How did c1ccc(-c2nc(NC3CC3)nc(-n3ccnc3)n2)cc1 do in these assays?
A340 absorber: 0.99; MKP-1 inh: -0.6; Cdc25B inh: 9.9; Fluor 339 460: 1.05; Hsp90 block: 2.0; NADH coupling: 6.0%

What do the screens show for `CCOC(=O)c1cc2c(=O)n3ccccc3nc2n(CC(C)C)c1=NC(=O)c1ccco1`?
A340 absorber: 1.04; MKP-1 inh: 14.2; Cdc25B inh: -7.8; Fluor 339 460: 2.47*; Hsp90 block: -5.0; NADH coupling: 3.0%

What do the screens show for `COC(=O)c1ccc(COc2ccc3c(C)c(C)c(=O)oc3c2C)o1`?
A340 absorber: 1.08; MKP-1 inh: 7.1; Cdc25B inh: 3.7; Fluor 339 460: 2*; Hsp90 block: 0.1; NADH coupling: 2.0%

How did COC(=O)/C(=C1/Oc2cc3c(cc2S1)OCO3)C(F)(F)F do in these assays?
A340 absorber: 1.1; MKP-1 inh: -1.5; Cdc25B inh: -13.1; Fluor 339 460: 2.23*; Hsp90 block: 3.5; NADH coupling: 11.0%

How did Cc1nonc1OCCNC(=O)C12CC3CC(CC(C3)C1)C2 do in these assays?
A340 absorber: 1.05; MKP-1 inh: 0.3; Cdc25B inh: 3.9; Fluor 339 460: 1.12; Hsp90 block: 3.8; NADH coupling: 11.0%

How did CCN1CCCC1Cn1cnc2c([nH]c3ccc(C)cc32)c1=O (configuration not stated) do in these assays?
A340 absorber: 1.04; MKP-1 inh: 11.7; Cdc25B inh: 23.8; Fluor 339 460: 2.32*; Hsp90 block: -4.0; NADH coupling: 6.0%

How did CCCCNC(=O)COC(=O)c1cc2c(C)nn(-c3ccccc3)c2s1 do in these assays?
A340 absorber: 1.04; MKP-1 inh: 26.9; Cdc25B inh: -3.8; Fluor 339 460: 2.55*; Hsp90 block: -5.7; NADH coupling: 13.0%

Results for COC(=O)c1cccc(NC(=O)CSc2nnc(C)n2Cc2ccccc2)c1 ?
A340 absorber: 1.01; MKP-1 inh: 11.9; Cdc25B inh: -6.1; Fluor 339 460: 1.07; Hsp90 block: -0.8; NADH coupling: 8.0%

How did COc1ccc(-c2cc(C(F)(F)F)n3ncc(C(=O)NCC4CCCO4)c3n2)cc1OC (configuration not stated) do in these assays?
A340 absorber: 1.14; MKP-1 inh: 5.1; Cdc25B inh: -7.0; Fluor 339 460: 1.7; Hsp90 block: -2.2; NADH coupling: 3.0%

Results for O=C(O)C1CCN(c2nc(-c3ccccc3)nc3c2oc2ccccc23)CC1 ?
A340 absorber: 1.06; MKP-1 inh: -7.3; Cdc25B inh: 0.4; Fluor 339 460: 1.18; Hsp90 block: 0.5; NADH coupling: 5.0%

What do the screens show for `CC(C)CC(=O)N1CCN(C(=O)CCC2CCCC2)CC1`?
A340 absorber: 1.03; MKP-1 inh: 9.5; Cdc25B inh: 0.1; Fluor 339 460: 1.07; Hsp90 block: -1.1; NADH coupling: 3.0%

What do the screens show for `COC(=O)c1ccccc1NC(=O)n1cc(C)cn1`?
A340 absorber: 1.08; MKP-1 inh: 5.2; Cdc25B inh: -5.1; Fluor 339 460: 3.65*; Hsp90 block: -1.4; NADH coupling: 4.0%

What do the screens show for `CC(C)(C)NC(=O)CN(C(=O)C1(C)CC(=O)N=C2C=CC=CN21)C1CCCC1` (configuration not stated)?
A340 absorber: 1.05; MKP-1 inh: -1.7; Cdc25B inh: 17.5; Fluor 339 460: 3.78*; Hsp90 block: -2.2; NADH coupling: 11.0%

Results for O=C(Nc1ccc(O)c(C(=O)O)c1)c1ccc2c(c1)C(=O)N(CC1CCCO1)C2=O (configuration not stated) ?
A340 absorber: 1.11; MKP-1 inh: 6.9; Cdc25B inh: 1.6; Fluor 339 460: 1.06; Hsp90 block: -4.0; NADH coupling: 1.0%

How did c1ccc(-n2nnnc2SCc2cccc3nsnc23)cc1 do in these assays?
A340 absorber: 0.98; MKP-1 inh: 2.6; Cdc25B inh: -0.6; Fluor 339 460: 1.1; Hsp90 block: 0.9; NADH coupling: 3.0%

How did Cc1cc(N2CCCCCC2)nc(-c2ccccc2O)n1 do in these assays?
A340 absorber: 1.05; MKP-1 inh: 16.3; Cdc25B inh: 5.6; Fluor 339 460: 3.79*; Hsp90 block: -1.4; NADH coupling: 4.0%

What do the screens show for `COC(=O)c1cc(COc2ccc3c4c(c(=O)oc3c2)CCCC4)c(C)o1`?
A340 absorber: 1.05; MKP-1 inh: 4.8; Cdc25B inh: -14.4; Fluor 339 460: 2.18*; Hsp90 block: -4.0; NADH coupling: 2.0%

Results for CC(=O)c1c(C)nn(CC(O)Cn2c3c(c4cc(C)ccc42)CCCC3=O)c1C (configuration not stated) ?
A340 absorber: 1.09; MKP-1 inh: 13.7; Cdc25B inh: -14.7; Fluor 339 460: 5.18*; Hsp90 block: -5.2; NADH coupling: 8.0%
